Data reported in ChEMBL document CHEMBL2218924, “A broad activity screen in support of a chemogenomic map for kinase signalling research and drug discovery” (Biochem J, 2013).

Experiments:
[1] = biological target: T1, Aurora kinase C (Homo sapiens) (UniProt Q9UQB9); details: at 1 µM
T1 sequence (whole entry): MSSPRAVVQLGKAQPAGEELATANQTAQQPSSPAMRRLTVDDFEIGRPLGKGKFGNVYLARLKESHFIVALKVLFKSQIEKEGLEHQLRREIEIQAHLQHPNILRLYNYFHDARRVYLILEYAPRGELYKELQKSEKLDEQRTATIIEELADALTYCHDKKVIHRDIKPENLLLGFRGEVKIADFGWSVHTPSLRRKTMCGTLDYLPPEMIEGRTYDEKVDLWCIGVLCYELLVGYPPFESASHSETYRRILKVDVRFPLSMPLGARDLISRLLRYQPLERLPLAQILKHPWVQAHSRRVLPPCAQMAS

[2] = biological target: T1, Aurora kinase C (Homo sapiens); details: at 10 µM
[3] = biological target: Tyrosine-protein kinase receptor UFO (Homo sapiens) (UniProt P30530); details: at 1 µM
Sequence of Tyrosine-protein kinase receptor UFO (Homo sapiens) (P30530 whole entry): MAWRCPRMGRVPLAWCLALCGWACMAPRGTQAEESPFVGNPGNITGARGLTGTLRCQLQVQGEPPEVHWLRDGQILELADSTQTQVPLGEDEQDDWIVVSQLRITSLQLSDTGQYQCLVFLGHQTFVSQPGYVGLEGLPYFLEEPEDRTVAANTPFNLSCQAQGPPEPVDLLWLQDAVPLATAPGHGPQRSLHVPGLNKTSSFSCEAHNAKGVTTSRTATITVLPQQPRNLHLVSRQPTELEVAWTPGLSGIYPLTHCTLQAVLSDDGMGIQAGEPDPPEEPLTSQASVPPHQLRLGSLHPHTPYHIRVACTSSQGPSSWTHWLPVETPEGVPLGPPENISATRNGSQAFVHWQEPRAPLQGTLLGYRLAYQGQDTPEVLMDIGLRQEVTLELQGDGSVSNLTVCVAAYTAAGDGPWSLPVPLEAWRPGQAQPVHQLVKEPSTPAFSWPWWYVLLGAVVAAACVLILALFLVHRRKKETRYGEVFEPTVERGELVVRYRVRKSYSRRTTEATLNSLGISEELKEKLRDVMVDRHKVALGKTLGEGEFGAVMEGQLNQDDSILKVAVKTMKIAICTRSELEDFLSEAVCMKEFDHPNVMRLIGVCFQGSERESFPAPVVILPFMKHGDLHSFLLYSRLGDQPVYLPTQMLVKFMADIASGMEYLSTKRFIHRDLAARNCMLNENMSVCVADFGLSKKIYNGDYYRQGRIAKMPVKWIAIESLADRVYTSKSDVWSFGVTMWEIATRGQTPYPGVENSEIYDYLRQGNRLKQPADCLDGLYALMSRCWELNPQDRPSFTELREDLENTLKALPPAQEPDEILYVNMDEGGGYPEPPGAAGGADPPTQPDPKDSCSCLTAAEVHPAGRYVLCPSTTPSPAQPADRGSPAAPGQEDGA

[4] = biological target: Tyrosine-protein kinase receptor UFO (Homo sapiens) (UniProt P30530); details: at 10 µM
[5] = biological target: Protein-tyrosine kinase 6 (Homo sapiens) (UniProt Q13882); details: at 1 µM
Sequence of Protein-tyrosine kinase 6 (Homo sapiens) (Q13882 whole entry, looked up): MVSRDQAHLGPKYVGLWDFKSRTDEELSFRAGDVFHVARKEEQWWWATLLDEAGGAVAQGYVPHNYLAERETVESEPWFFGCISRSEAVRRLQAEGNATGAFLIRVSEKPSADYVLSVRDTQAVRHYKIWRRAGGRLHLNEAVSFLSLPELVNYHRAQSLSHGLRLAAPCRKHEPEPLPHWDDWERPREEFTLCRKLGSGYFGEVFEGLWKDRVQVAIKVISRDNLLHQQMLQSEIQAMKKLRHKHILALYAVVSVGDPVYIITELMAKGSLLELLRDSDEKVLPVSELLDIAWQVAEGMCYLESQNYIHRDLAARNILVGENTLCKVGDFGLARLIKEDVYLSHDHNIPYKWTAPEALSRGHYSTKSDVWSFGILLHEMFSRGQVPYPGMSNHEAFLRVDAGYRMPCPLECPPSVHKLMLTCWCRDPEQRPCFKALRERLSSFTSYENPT

[6] = biological target: Protein-tyrosine kinase 6 (Homo sapiens) (UniProt Q13882); details: at 10 µM
[7] = biological target: Tyrosine-protein kinase Blk (Homo sapiens) (UniProt P51451); details: at 1 µM
Sequence of Tyrosine-protein kinase Blk (Homo sapiens) (P51451 2-505 limits assumed): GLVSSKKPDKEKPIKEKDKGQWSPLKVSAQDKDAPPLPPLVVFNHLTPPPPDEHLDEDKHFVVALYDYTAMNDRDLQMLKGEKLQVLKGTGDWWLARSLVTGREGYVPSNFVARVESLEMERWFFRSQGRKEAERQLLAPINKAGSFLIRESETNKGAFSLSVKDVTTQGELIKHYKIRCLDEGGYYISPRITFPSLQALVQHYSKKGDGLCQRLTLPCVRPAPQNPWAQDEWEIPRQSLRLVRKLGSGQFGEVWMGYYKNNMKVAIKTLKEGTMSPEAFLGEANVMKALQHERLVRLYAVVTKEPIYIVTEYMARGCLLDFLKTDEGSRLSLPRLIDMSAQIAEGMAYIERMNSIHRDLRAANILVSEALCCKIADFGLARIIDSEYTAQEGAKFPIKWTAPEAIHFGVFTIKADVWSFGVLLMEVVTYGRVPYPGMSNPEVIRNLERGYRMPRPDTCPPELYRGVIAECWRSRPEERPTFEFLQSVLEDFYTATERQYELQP

[8] = biological target: Tyrosine-protein kinase Blk (Homo sapiens) (UniProt P51451); details: at 10 µM
[9] = biological target: Tyrosine-protein kinase BTK (Homo sapiens) (UniProt Q06187); details: at 1 µM
Sequence of Tyrosine-protein kinase BTK (Homo sapiens) (Q06187 whole entry): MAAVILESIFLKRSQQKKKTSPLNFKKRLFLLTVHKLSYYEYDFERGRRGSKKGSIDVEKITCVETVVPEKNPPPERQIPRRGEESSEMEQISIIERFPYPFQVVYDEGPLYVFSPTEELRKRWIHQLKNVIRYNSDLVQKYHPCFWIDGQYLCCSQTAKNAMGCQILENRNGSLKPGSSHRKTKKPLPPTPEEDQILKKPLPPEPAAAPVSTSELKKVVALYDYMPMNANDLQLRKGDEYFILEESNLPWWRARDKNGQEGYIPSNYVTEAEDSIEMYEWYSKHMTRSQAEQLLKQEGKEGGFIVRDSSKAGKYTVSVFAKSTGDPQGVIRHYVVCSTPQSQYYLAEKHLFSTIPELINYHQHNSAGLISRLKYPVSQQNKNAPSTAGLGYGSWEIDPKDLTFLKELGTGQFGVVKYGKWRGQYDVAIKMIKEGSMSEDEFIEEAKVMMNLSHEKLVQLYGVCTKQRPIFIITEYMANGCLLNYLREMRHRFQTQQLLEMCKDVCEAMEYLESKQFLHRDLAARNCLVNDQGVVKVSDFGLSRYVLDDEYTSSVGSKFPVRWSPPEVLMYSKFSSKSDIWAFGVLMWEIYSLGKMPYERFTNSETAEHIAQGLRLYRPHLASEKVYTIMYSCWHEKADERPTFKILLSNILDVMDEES

[10] = biological target: Tyrosine-protein kinase BTK (Homo sapiens) (UniProt Q06187); details: at 10 µM

| Structure (SMILES) | residual activity [1] | residual activity [2] | residual activity [3] | residual activity [4] | residual activity [5] | residual activity [6] | residual activity [7] | residual activity [8] | residual activity [9] | residual activity [10] |
| --- | --- | --- | --- | --- | --- | --- | --- | --- | --- | --- |
| Nc1nc(Nc2ccc(S(N)(=O)=O)cc2)nn1C(=O)c1c(F)cccc1F | 6% | 1% | 56% | 13% | 106% | 74% | 74% | 9% |  |  |
| CC(C)(C)n1nc(Cc2cccc3ccccc23)c2c(N)ncnc21 | 94% | 71% | 80% | 72% | 5% | -1% | 77% | 13% | 24% | 3% |
| NC(=O)Nc1sc(-c2ccc(F)cc2)cc1C(N)=O | 9% | 3% | 77% | 24% | 77% | 26% | 39% | 4% | 38% | 1% |
| CCN(CC)CCNC(=O)c1c(C)[nH]c(/C=C2\C(=O)Nc3ccc(Cl)cc32)c1C | 38% | 5% | 9% | 1% | 65% | 11% | 1% | 0% |  |  |
| Nc1ncnc2c1c(-c1ccc(Oc3ccccc3)cc1)cn2C1CCCC1 | 87% | 54% | 58% | 21% | 0% | -1% | 0% | 0% | 1% | 1% |
| CC(C)c1nn(-c2c(Cl)cccc2Cl)c2nc(Cc3ccc(OCCO)cc3)[nH]c(=O)c12 | 85% | 90% | 90% | 87% |  |  | 92% | 76% | 87% | 97% |
| CCCCc1c(-c2ccc(OC)cc2)[nH]c2nccnc12 | 59% | 54% | 77% |  | 37% | 46% | 73% | 72% | 35% | 4% |
| NC(=O)c1ccc(-c2nc(-c3ccc4c(c3)OCCO4)c(-c3ccccn3)[nH]2)cc1 | 84% | 90% | 77% | 85% |  |  | 88% | 85% |  |  |
| O=C(CCCc1ccc(-c2ccccc2F)cc1)Nc1ccc(O)cc1 | 97% | 92% | 105% | 100% | 104% | 96% |  |  | 106% | 95% |
| O=c1cc(N2CCOCC2)oc2c1ccc1ccccc12 | 102% | 87% | 82% | 78% | 110% | 105% |  | 90% | 94% | 86% |
| Cn1sc(=O)n(Cc2ccccc2)c1=O | 76% | 77% | 96% | 66% | 96% | 95% |  |  | 91% | 91% |
| O=C(O)/C=C/c1cc(Br)c(Br)c(Br)c1Br | 98% | 78% | 91% | 51% | 99% | 101% | 99% | 81% | 102% | 91% |
| CCCCc1c(-c2ccc(O)cc2)[nH]c2nccnc12 | 50% | 49% | 92% | 75% | 31% | 29% | 73% | 50% | 33% | 10% |
| CC(C)[C@H](CO)Nc1nc(Nc2cc(N)cc(Cl)c2)c2ncn(C(C)C)c2n1 | 91% | 52% | 80% | 20% | 96% | 83% |  |  | 48% | 5% |
| Nc1ncnc2[nH]nc(Nc3ccc(F)cc3)c12 | 80% | 43% | 90% | 57% | 51% | 19% | 3% | 3% | 74% | 34% |
| COc1cc2nccc(Oc3ccc(NC(=S)NC(=O)c4ccccc4C)cc3)c2cc1OC | 13% | 1% | 11% | 8% | 22% | 11% | 0% | 0% | 17% | 2% |

| Structure (SMILES) | residual activity [1] | residual activity [2] | residual activity [3] | residual activity [4] | residual activity [5] | residual activity [6] | residual activity [7] | residual activity [8] | residual activity [9] | residual activity [10] |
| --- | --- | --- | --- | --- | --- | --- | --- | --- | --- | --- |
| CC(C)(C)c1nc2c3ccc(F)cc3c3c(=O)[nH]ccc3c2[nH]1 | 11% | 7% | 40% | 59% |  |  |  |  | 71% | 59% |
| O=C(c1ccccc1)c1ccc(N2CCOCC2)cc1O | 64% | 78% | 86% | 72% |  |  | 95% | 81% |  | 116% |
| O=C1Nc2ccc(Cl)cc2/C1=C/c1cc(Cl)c(O)c(Cl)c1 | 96% | 65% | 71% | 46% | 84% | 65% | 96% | 50% | 95% | 70% |
| O=C(c1cc2cc(O)ccc2[nH]1)c1cc2cc(O)ccc2[nH]1 | 61% | 24% | 50% | 15% |  |  | 6% | 1% | 78% | 34% |
| COc1cc2ncnc(Nc3cccc(Cl)c3)c2cc1OC | 100% | 45% | 102% | 51% | 33% | 3% | 43% | 5% |  |  |
| N#Cc1c(NC(=O)c2cccc3ccccc23)sc2c1CCCC2 | 98% | 97% | 96% | 79% |  |  |  | 97% |  |  |
| CCCC(=O)Oc1ccc2[nH]c(C(=O)c3cc4ccccc4[nH]3)cc2c1 | 104% | 84% | 81% | 80% | 101% | 107% | 70% | 64% | 94% |  |
| CC(C)N(CCC(=O)c1ccc2ccccc2c1)Cc1ccccc1 | 76% | 61% | 69% | 74% |  |  |  |  |  |  |
| Cn1c2ccccc2c2c3c(c4c5ccccc5n(CCC#N)c4c21)CNC3=O | 47% | 35% | 53% | 32% |  |  |  |  | 10% | 9% |
| COc1cc2nccc(Oc3ccc(NC(=O)Nc4cc(C)on4)c(Cl)c3)c2cc1OC | 32% | 7% | 12% | 10% | 2% | -1% | 2% | 0% | 50% | 10% |
| COc1ccc(-c2cnc3c(-c4ccsc4)cnn3c2)cc1 | 95% | 63% | 94% | 95% |  |  |  |  |  |  |
| O=C1NC(=O)C(c2cn(CCCO)c3ncccc23)=C1c1cnccn1 | 97% | 88% | 61% | 59% |  |  | 78% | 69% |  |  |
| O=C(NC(NC(=S)Nc1ccc(F)c([N+](=O)[O-])c1)C(Cl)(Cl)Cl)C(c1ccccc1)c1ccccc1 (stereo not drawn) | 94% | 91% |  | 91% |  |  |  |  | 87% | 89% |
| CN(C)S(=O)(=O)c1ccc2c(c1)/C(=C/c1cc3c([nH]1)CCCC3)C(=O)N2 | 75% | 52% | 51% | 36% | 98% | 94% | 10% | 2% | 91% | 50% |
| Nc1n[nH]c2nc3ccccc3nc12 | 72% | 30% | 94% | 96% |  |  | 89% | 88% | 88% | 88% |
| O=C1NC(=O)c2c1c1c3ccccc3[nH]c1n1cncc21 | 37% | 12% | 86% | 71% | 81% | 53% | 57% | 8% | 70% | 34% |
